# Experimental data as given in the supplement of paper PMC10127200.
# Structures can show the parent of a compound that is named as a salt.
# Tests used:
# Assay in all cases: Euclidean distance of Cell Painting phenotypic profile (signed KS, 77 features) to DMSO centroid (dimensionless distance); 5 or 10 uM (library dependent); higher = stronger phenotypic change vs DMSO (phenoactivity)
# Settings in all cases: 48 h
# 786-O = system: 786-O
# Summary of the method: (§1)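 Harmony extracted 77 features from 20X confocal images (9 fields/well) of stained cells, scoring each as a signed Kolmogorov-Smirnov statistic against same-plate vehicle wells. The cells, five cancer lines and a healthy fibroblast line, had received library compounds for 48 h at 10 or 5 uM depending on library, with 0.1% DMSO final. Phenoactivity is the Euclidean distance from each plate-position-corrected, correlation-weighted, top-dose replicate-averaged profile to the median vehicle profile.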
# A549 = system: A549
# Summary of the method: as §1
# DU145 = system: DU145
# Summary of the method: as §1
# FB = system: FB
# Summary of the method: as §1
# HEPG2 = system: HEPG2
# Summary of the method: as §1
# OVCAR4 = system: OVCAR4
# Summary of the method: as §1
Structure (SMILES),Euclidean distance (786-O),Euclidean distance (A549),Euclidean distance (DU145),Euclidean distance (FB),Euclidean distance (HEPG2),Euclidean distance (OVCAR4)
Clc1ccc(Cn2c(CN3CCCC3)nc3ccccc32)cc1 [Clemizole],1.07,0.265,1.22,0.972,0.65,0.648
O=C(/C=C/C#Cc1cccc(NS(=O)(=O)c2ccccc2)c1)NO [Oxamflatin],3.39,3.01,2.81,4.53,2.79,3.64
CN(C)[C@@H](CCOc1cccc2ccccc12)c1ccccc1 [Dapoxetine HCl],1.49,0.787,2.96,1.26,1.1,1.26
CCOc1ccc(Cc2cc([C@@H]3O[C@H](SC)[C@@H](O)[C@H](O)[C@H]3O)ccc2Cl)cc1 [Sotagliflozin (LX4211)],1.32,1.07,1.9,0.889,0.553,0.781
C[C@H]1[C@H](C)CC[C@]2(C(=O)O)CC[C@]3(C)C(=CC[C@@H]4[C@@]5(C)C[C@@H](O)[C@H](O)[C@@](C)(CO)[C@@H]5CC[C@]43C)[C@H]12 [Asiatic Acid],0.996,0.839,1.11,1.04,1.24,0.885
O=C(O)C1(C(=O)O)CCC1.[NH2-].[NH2-].[Pt+2] [Carboplatin],2.76,1.98,2.65,2.23,2.58,2.66
COc1ccc(-c2cc(=O)c3c(O)cc(O[C@@H]4O[C@H](CO[C@@H]5O[C@@H](C)[C@H](O)[C@@H](O)[C@H]5O)[C@@H](O)[C@H](O)[C@H]4O)cc3o2)cc1O [Diosmin],0.665,0.621,1.01,0.778,0.671,0.702
O=C1CCc2cc(OCCCCc3nnnn3C3CCCCC3)ccc2N1 [Cilostazol],1.11,0.94,1.56,1.21,0.849,1.26
CC[C@]1(O)C[C@H]2CN(CCc3c([nH]c4ccccc34)[C@@](C(=O)OC)(c3cc4c(cc3OC)N(C=O)[C@H]3[C@@](O)(C(=O)OC)[C@H](OC(C)=O)[C@]5(CC)C=CCN6CC[C@]43[C@@H]65)C2)C1 [Vincristine],3.12,2.61,4.78,3.47,3.99,2.86
Cc1nc(C)c(Cl)c(O)c1Cl [Clopidol],0.853,1.1,0.432,1.15,0.83,1.61
COC(=O)N/N=C/c1c[n+]([O-])c2ccccc2[n+]1[O-] [Carbadox],0.912,0.99,0.837,1.23,1.04,1.46
CCN(CC)CCNC(=O)c1c(C)[nH]c(/C=C2\C(=O)Nc3ccc(-c4csc(-c5ccccc5)n4)cc32)c1C [Amcasertib (BBI503)],5.91,5.2,7.77,5.61,2.05,2.89
NC(=O)c1cnccn1 [Pyrazinamide],1.07,1.35,0.786,1.14,1.95,1.13
COC(=O)C1=C(C)NC(C)=C(C(=O)OCCN(C)Cc2ccccc2)C1c1cccc([N+](=O)[O-])c1 (stereo unspecified) [Nicardipine HCl],1.27,1.28,0.897,0.903,1.24,1.31
COc1c(N2C[C@@H]3CCCN[C@@H]3C2)c(F)cc2c(=O)c(C(=O)O)cn(C3CC3)c12 [Moxifloxacin],1.32,0.519,0.919,1.06,0.804,0.918
CC1(N)CCN(c2cccnc2NC(=O)c2nc(-c3ncccc3C(F)(F)F)cnc2N)CC1,2.98,2.64,3.38,2.85,3.49,2.63
Cc1cn([C@@H]2C[C@@H](O)[C@H](CO)O2)c(=O)[nH]c1=O [Telbivudine],1.15,0.884,0.651,1.53,0.469,1.12
COC(=O)[C@H](c1ccccc1Cl)N1CCc2sccc2C1 [Clopidogrel],2.53,2.3,2.44,2.99,1.3,2.4
CNCCc1ccccn1 [Betahistine 2HCl],1.56,0.851,1.21,0.822,0.61,1.03
O=C(O)c1cn(-c2ccc(F)cc2)c2cc(N3CCNCC3)c(F)cc2c1=O [Sarafloxacin HCl],1.11,0.812,1.78,0.799,0.601,0.719
CCCCCCOC(=O)NC(=N)c1ccc(NCc2nc3cc(C(=O)N(CCC(=O)OCC)c4ccccn4)ccc3n2C)cc1 [Dabigatran Etexilate],1.9,1.35,1.17,1.58,1.58,1.47

Structure (SMILES),Euclidean distance (786-O),Euclidean distance (A549),Euclidean distance (DU145),Euclidean distance (FB),Euclidean distance (HEPG2),Euclidean distance (OVCAR4)
Cc1c(N)c(=O)n(-c2ccccc2)n1C [4-Aminoantipyrine],1.29,0.968,1.5,0.907,0.845,1.32
Cc1nc(C#Cc2ccnc(Cl)c2)c(C)n1-c1ccc(OC(F)(F)F)cc1,0.836,0.736,0.706,0.731,0.904,1.2
CN(Cc1cnc2nc(N)nc(N)c2n1)c1ccc(C(=O)N[C@@H](CCC(=O)O)C(=O)O)cc1 [Methotrexate disodium],2.05,3.23,0.912,0.603,1.47,2.39
Cc1ccc(N(CC2=NCCN2)c2cccc(O)c2)cc1 [Phentolamine Mesylate],1.55,0.595,0.949,1.19,1.72,1.1
Cc1cc(C)c(CNC(=O)c2cc(-c3ccc(CN4CCOCC4)cc3)cc3c2cnn3C2CCCC2)c(=O)[nH]1,1.48,1.7,0.808,1.97,1.44,0.692
COc1cccc2c1C(=O)c1c(O)c3c(c(O)c1C2=O)C[C@@](O)(C(=O)CO)C[C@@H]3O[C@H]1C[C@H](N)[C@@H](O)[C@H](C)O1 [Epirubicin HCl],3.54,4.33,3.92,5.12,4.78,4.83
Cc1cc(-c2ncc(CC(=O)Nc3ccc(-c4cnccn4)cn3)cc2C)ccn1,1.05,1.24,0.884,0.878,0.741,0.931
Cc1cc(C#N)cc(C)c1Oc1nc(Nc2ccc(C#N)cc2)nc(N)c1Br [Etravirine (TMC125)],1.93,2.85,1.7,0.981,2.06,1.73
COc1ccc(-c2nc3cc(C4=NNC(=O)CC4C)ccc3[nH]2)cc1 (stereo unspecified) [Pimobendan],1.43,1.4,1.01,1.27,1.2,1.02
CC(C)(Oc1ccc(Cl)cc1)C(=O)O [Clofibric Acid],0.903,0.74,0.644,0.793,0.498,0.547
Oc1c(I)cc(Cl)c2cccnc12 [Clioquinol],1.29,1.03,1.05,1.37,0.894,1.24
O=C(Nc1cc(Cl)cc(Cl)c1O)c1c(O)c(Cl)cc(Cl)c1Cl [Oxyclozanide],1.04,0.69,0.929,0.828,0.649,1.52
O=C(c1ccc(F)c(F)c1Nc1ccc(I)cc1F)N1CC(O)([C@@H]2CCCCN2)C1 [Cobimetinib (GDC-0973. RG7420)],2.92,2.56,3.23,4.08,5.18,2.85
CC#CC(=O)N1CCC[C@H]1c1nc(-c2ccc(C(=O)Nc3ccccn3)cc2)c2c(N)nccn12 [Acalabrutinib (ACP-196)],0.929,0.693,2.19,1.3,3.25,1.22
CCCCNc1ccc(C(=O)OCCOCCOCCOCCOCCOCCOCCOCCOCCOC)cc1 [Benzonatate],1.17,1.09,0.781,1.36,0.687,1.37
CC(=O)Nc1ccc(C(=O)Nc2ccccc2N)cc1 [CI994 (Tacedinaline)],1.29,1.67,1.56,2.76,1.83,1.94
O=C(O)c1cn(C2CC2)c2cc(N3CCNCC3)c(F)cc2c1=O [Ciprofloxacin hydrochloride hydrate],1.39,0.835,0.784,1.29,0.735,1.87
COc1cc2c(cc1OC)CC(=O)N(CCCN(C)C[C@H]1Cc3cc(OC)c(OC)cc31)CC2 [Ivabradine HCl],1.05,1.49,1.14,0.867,2.1,0.925
COc1ccc(CC2c3cc(OC)c(OC)cc3CC[N+]2(C)CCC(=O)OCCCCCOC(=O)CC[N+]2(C)CCc3cc(OC)c(OC)cc3C2Cc2ccc(OC)c(OC)c2)cc1OC (stereo unspecified) [Atracurium Besylate],1.83,0.711,1.16,0.918,1.14,1.51
CCCCC/C=C\C/C=C\CCCCCCCC(=O)O [Linoleic acid],0.927,1.38,1.02,1.3,0.86,1.11
